GRK2 aptamer HTS – human GRK2 inhibition via aptamer displacement; bead flow cytometry, FAM-aptamer displacement from GRK2; inhibition of aptamer binding, % at 10 µM; 330,000 compounds, 0.59% hits; AID 488847;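 active means inhibition of aptamer binding above 40%, roughly 3 SD of noise, on plates passing a quality check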;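 further: median bead fluorescence of bound FAM aptamer so fluorescent compounds give negative values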
NTR1 agonist – activates human neurotensin receptor 1; P30989; NTR1-U2OS beta-arrestin-GFP spot imaging, agonist mode; activation, % at 20 µM; 330,000 compounds, 0.17% hits;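 active means activation at or above 40% of the spot to cytoplasm intensity ratio, with at least 20 cells analyzed; inconclusive means wells under 20 cells, flagged as cytotoxic or low count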;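 further: 0% = DMSO without peptide and 100% = 100 nM NTR1 peptide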
VLA-4 inh – inhibition in a human VLA-4 binding assay. VLA-4 expressing cells, ligand binding flow cytometry. inhibition, % (about 7 µM as worked out from the volumes in the protocol). 330,000 compounds, 0.2% hits; in the data active means inhibition above about 50%
Target sequence (P13612 whole entry, looked up): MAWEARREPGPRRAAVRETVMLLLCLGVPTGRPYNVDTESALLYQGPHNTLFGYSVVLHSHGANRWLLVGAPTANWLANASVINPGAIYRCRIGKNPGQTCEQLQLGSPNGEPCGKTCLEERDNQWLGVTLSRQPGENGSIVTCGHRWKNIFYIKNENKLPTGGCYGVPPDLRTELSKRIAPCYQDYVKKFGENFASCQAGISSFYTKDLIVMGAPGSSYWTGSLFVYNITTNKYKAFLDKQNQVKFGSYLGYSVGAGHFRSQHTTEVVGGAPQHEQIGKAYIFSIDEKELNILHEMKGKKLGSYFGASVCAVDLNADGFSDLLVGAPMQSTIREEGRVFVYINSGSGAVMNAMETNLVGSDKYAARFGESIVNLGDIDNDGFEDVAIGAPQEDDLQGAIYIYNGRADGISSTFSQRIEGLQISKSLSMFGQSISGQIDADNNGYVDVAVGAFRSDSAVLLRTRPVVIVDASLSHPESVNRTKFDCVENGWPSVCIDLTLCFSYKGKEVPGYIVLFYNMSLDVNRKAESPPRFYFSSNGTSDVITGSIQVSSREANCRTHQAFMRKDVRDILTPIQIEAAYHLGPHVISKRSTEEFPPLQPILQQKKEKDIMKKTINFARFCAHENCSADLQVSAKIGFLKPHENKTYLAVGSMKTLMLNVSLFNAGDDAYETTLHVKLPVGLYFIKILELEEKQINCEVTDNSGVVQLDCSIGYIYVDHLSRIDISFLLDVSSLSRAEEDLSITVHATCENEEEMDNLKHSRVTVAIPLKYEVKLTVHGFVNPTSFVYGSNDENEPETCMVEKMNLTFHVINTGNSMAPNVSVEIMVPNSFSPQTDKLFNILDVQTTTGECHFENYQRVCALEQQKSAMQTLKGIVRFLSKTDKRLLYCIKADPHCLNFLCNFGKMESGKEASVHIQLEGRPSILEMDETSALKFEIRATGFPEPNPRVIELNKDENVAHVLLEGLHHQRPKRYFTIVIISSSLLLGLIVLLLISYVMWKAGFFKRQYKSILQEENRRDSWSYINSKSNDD
Bfl-1 A1 inh – inhibitors of the anti-apoptotic protein A1, read as caspase activation; MEF A1-2A-BIM cells, Caspase-Glo 3/7 luminescence, 3 h; percent of clofoctol response, vehicle zero; caspase activation, % (test concentration not listed); 330,000 compounds, 0.066% hits; AID 2462;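 active means over half of replicate activation scores above 10%, or exactly half above 10 with the replicate mean above 10; inconclusive means replicate mean below 10 yet half the replicates above 10; inactive means over half of replicates below 10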
B2AR ag – agonists of human beta-2 adrenergic receptor inducing internalization; 340,000 compounds, 0.43% hits; response, % (concentration not given with the values); P07550; Am2.2-beta2AR cells, FAP receptor internalization, flow cytometry;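 active means response above a set limit, near 3 SD of response in nonfluorescent compounds, cut at about 42% in these data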
VLA-4 mod pick – human VLA-4 allosteric modulation in cherry picked compounds | shares compounds with VLA-4 inh | U937 cells, HUTS-21 LIBS mAb binding, flow cytometry; LDV ligand present at threefold Kd | inhibition, % at 6.7 µM | 1,300 compounds, 2% hits | AID 2813; in the data active means inhibition above about 40%;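 further: 0% = ligand without compound and 100% = no ligand background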
Active calls of the source: *; ? = inconclusive; nt = not tested or not shown; ! = not confirmed by another sample. Hits are enriched below; roughly 1.3% of the tested compounds scored in any of these assays.

SMILES	GRK2 aptamer HTS	NTR1 agonist	VLA-4 inh	Bfl-1 A1 inh	B2AR ag	VLA-4 mod pick
Cc1ccccc1C(=O)N1CCC(C(=O)Nc2ccccn2)CC1	1	0	51*	0	-5	-1
COc1ccc(-n2c(Cc3cc(=O)[nH]c(=O)[nH]3)nnc2SCC(=O)Nc2ccccc2)cc1	1	-1	-28	0	2	nt
O=C(Nc1nc2ccccc2s1)C1CCN(S(=O)(=O)c2cc([N+](=O)[O-])ccc2Cl)CC1	9	0	4	-1	23	nt
CCOC(=O)c1c(C)[nH]c(C(=O)COC(=O)C2CC2C)c1C (stereo unspecified)	1	0	-1	1	0	-2
CCCCN(CCCC)CCn1cnc2c([nH]c3ccc(OC)cc32)c1=O	2	1	-4	-1	2	-12
Cc1[nH]c2ccccc2c1/C=N/NC(=O)c1ccccc1	2	0	45	0	-1	-7
Cc1cc(Br)c(NC(=O)CSc2n[nH]c(N)n2)c(Br)c1	0	0	-20	-1	-7	nt
CNc1snc(C)c1C(=O)OC(C)C(=O)NCc1ccccc1 (stereo unspecified)	nt	0	nt	nt	-8	nt
COc1ccc(/C=C/C(=O)Nc2ccccc2C(=O)NCC(c2ccc(OC)cc2)N(C)C)cc1 (stereo unspecified)	1	4	54*	-2	10	1
C[C@@H](NC(=O)[C@@H]1Cc2ccccc2CN1)C(=O)NC1CCCCC1	3	-3	51*	0	-1	-1
Cc1nn(C)c(C)c1NC(=O)c1cc2nc(-c3ccco3)cc(C(F)(F)F)n2n1	0	0	5	0	-11	nt
COC(=O)c1ccc(-n2c(C)cc(C(=O)CSc3ccc(NC(C)=O)cc3)c2C)cc1	1	4	40	1	0	-4
O=C(O)c1ccc(-n2cccc2/C=C2/NC(=O)N(c3cccc(Cl)c3)C2=O)cc1	nt	nt	nt	nt	-68	nt
COc1cccc(NC(=O)c2ccc(-n3cnnn3)cc2)c1	0	0	0	-3	1	nt
COc1ccc(-n2cnc3cc(C(=O)NCCN4CCOCC4)ccc32)cc1	2	-1	43	0	-6	-7
CC(=O)Oc1ccc(NC(=O)Cc2ccccc2)c(C(=O)O)c1	1	1	52*	1	-9	-2
CC(=O)NC(CCS(C)(=O)=O)C(=O)Nc1cc(Cl)ccc1Cl (stereo unspecified)	0	-2	1	0	-36	nt
O=C(c1cc(COc2ccccc2)on1)N1CCCC(CN2CCOCC2)C1 (stereo unspecified)	0	0	10	1	-15	nt
Cc1cccc(/C=N/NC(=O)c2cc(-c3cccnc3)nc3ccccc23)c1	0	-1	-19	1	-6	nt
Cc1ccccc1C(=O)N1CCC(C(=O)Nc2ccc(C(C)C)cc2)CC1	8	-1	21	-1	0	14
CCn1c(CSc2nnc(C)n2-c2ccccc2)nc2cc(S(=O)(=O)N(C)C)ccc21	0	0	25	3	-4	nt
CC1(C)CC(NC(=O)Cc2ccccc2)CC(C)(C)N1	0	0	10	1	-2	nt
CCN(CC)S(=O)(=O)c1cc(NC(=O)c2cc([N+](=O)[O-])ccc2N2CCOCC2)ccc1C	1	1	4	1	-1	nt
O=C1COc2ccc(S(=O)(=O)N3CCc4ccccc43)cc2N1	4	-1	10	1	-2	nt
Cn1c(N)c(C(=O)COC(=O)Cc2ccc(Cl)cc2)c(=O)n(C)c1=O	nt	0	nt	nt	3	nt
SMILES	GRK2 aptamer HTS	NTR1 agonist	VLA-4 inh	Bfl-1 A1 inh	B2AR ag	VLA-4 mod pick
O=C(CSc1ccc2nnc(-c3ccccn3)n2n1)Nc1ccccc1F	4	0	23	0	-2	nt
COc1ccc(C(C)=O)cc1COC(=O)CNC(=O)c1cc(C)cc(C)c1	0	2	53*	1	-3	-5
COc1cc(NC(=O)COc2cccc3c2OC(C)(C)C3)cc(OC)c1OC	4	2	2	-1	-3	nt
O=C(CN1C(=O)NC2(CCCC2)C1=O)Nc1nc2ccccc2[nH]1	2	0	-11	1	5	nt
O=C(CN1CCN(c2cccc(C(F)(F)F)c2)CC1)Nc1cccc(C(F)(F)F)c1	2	3	0	0	-2	nt
CCCC[C@@H]1CNC(=O)C(=O)N1CCCc1cc(OC)c(OC)c(OC)c1	1	-2	58*	2	3	-1
CN(C)c1ccccc1C(=O)N1CCCC(C(=O)c2ccc3ccccc3c2)C1 (stereo unspecified)	1	9	14	-1	3	nt
COc1ncnc(OC)c1S(=O)(=O)Nc1ccc(C(F)(F)F)cc1	1	-1	-4	0	-2	nt
C/C(=N\NC(=O)c1ccccc1)c1ccc2c(c1)OCO2	3	3	71*	-1	4	12
CCOC(=O)/C(=C\c1ccc(OC(F)F)cc1)C1=Nn2c(nnc2-c2ccc(Cl)cc2)SC1	0	nt	60*	?	80*	51*
CC(C)Cc1nc2oc3c(NCC4CCCO4)ncnc3c2c2c1CCC2 (stereo unspecified)	0	7	-8	0	1	nt
O=C(Nc1ccc(Cl)c(Cl)c1)Nc1ccccc1O	0	13	-27	-7	3	-35
OC[C@H]1O[C@@H](n2cnc3c(NC4CCCC4)ncnc32)[C@H](O)[C@@H]1O	2	3	5	-1	3	3
O=C(Cc1cccs1)N1CCN(S(=O)(=O)c2ccc(F)c(F)c2)CC1	0	3	16	0	-1	nt
COc1ccc(-c2sc3cc4c(cc3c2-c2ccc(OCCN3CCCCC3)cc2)OCO4)cc1	0	16	nt	nt	17	0
OC1C(O)C(O)C(O)C(O)C1O (stereo unspecified)	0	0	51*!	-3	2	3
COc1cccc(C2=NOC(C(=O)Nc3ccc(OC)c(OC)c3)C2)c1 (stereo unspecified)	3	2	-1	0	2	nt
CCc1ccccc1N(CC(=O)NC(C)(C)CC)C(=O)CCC(=O)Nc1nccs1	0	-1	11	0	6	nt
CCNC(=O)COC(=O)c1cc(S(=O)(=O)N2CCCc3ccccc32)ccc1Cl	0	14	7	0	22	-3
OC(c1ccccc1)C(NCCNCc1ccccc1)c1ccccc1 (stereo unspecified)	nt	nt	nt	nt	-1	nt
COc1ccc([C@H]2C(C(=O)O)=C[C@@H](C(C)(C)C)N2S(=O)(=O)c2ccc(C)cc2)cc1OC	6	1	40	nt	7	1
CNC(=O)C(=O)Nc1c(C)cc(C)cc1C	1	2	43	0	-6	-4
O=C(Nc1ccc(Br)cc1)N1CCCCCC1	8	0	17	-1	-3	nt
COc1ccc(S(=O)(=O)N2CCOCC2)cc1NC(=O)COC(=O)C1COc2ccccc2O1 (stereo unspecified)	0	3	42	0	10	0
